This is a sample that favours compounds with a hit; in the whole collection about 8% have one here.
VP16 counter: inhibits Gal4-VP16 luciferase reporter, ROR gamma counter-screen. Drosophila S2 Gal4-VP16 UAS-luciferase, luminescence, 20 h. Potency, µM (top dose mostly 53.6 µM), inactives show top-dose activity, negative = inhibition, hits mostly inhibitors. actives 3.5% (n = 310,000);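 also: Gal4-VP16 expression switched on by copper sulfate through the metallothionein promoter; potency is read from the fitted curve at half-maximal effect; nearly all actives have a fitted effect of over 50% in size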
RORgamma inh: inhibitors of mouse ROR gamma transcriptional activity | Drosophila S2 Gal4-RORgamma UAS-luciferase reporter, 20 h | Potency, µM (doses to about 53.6 µM), for inactives: at the highest dose activity change, negative = inhibition, most hits filed as inhibitors | actives 5.4% (n = 310,000) | AID 2551; also: potency is read from the fitted curve at half-maximal effect; nearly all actives have a fitted effect of over 60% in size
Target sequence (P51450 whole entry, looked up, the tested form may be a part): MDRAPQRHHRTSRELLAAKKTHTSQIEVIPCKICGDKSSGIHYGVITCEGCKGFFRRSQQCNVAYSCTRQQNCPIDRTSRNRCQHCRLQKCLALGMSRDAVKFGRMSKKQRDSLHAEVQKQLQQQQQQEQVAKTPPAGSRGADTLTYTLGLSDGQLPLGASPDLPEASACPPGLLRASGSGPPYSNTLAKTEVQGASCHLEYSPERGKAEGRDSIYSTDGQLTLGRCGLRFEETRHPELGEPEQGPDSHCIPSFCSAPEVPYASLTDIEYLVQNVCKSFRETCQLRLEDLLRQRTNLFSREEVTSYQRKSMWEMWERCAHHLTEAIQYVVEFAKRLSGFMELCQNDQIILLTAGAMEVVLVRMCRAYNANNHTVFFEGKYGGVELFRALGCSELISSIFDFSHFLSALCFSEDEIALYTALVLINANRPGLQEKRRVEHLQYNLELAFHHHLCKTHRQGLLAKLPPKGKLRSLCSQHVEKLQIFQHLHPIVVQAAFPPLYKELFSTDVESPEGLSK
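Luminescence from a UAS-regulated Photinus luciferase reporter in stably transfected Drosophila Schneider cells is measured; decreased signal marks ROR gamma inhibition. Fusion expression is induced by 700 uM copper sulfate for 20 hr.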
Coupling enz: inhibits coupling enzyme system, counter-screen for aldolase hits; coupling enzyme system counterscreen, AmpLite Red fluorescence; activity change, negative = inhibition, % at 58.2 µM, hits read low; actives 0.67% (n = 290,000); AID 2472; in the data active = activity change below about -30%
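Activity here indicates interference with the coupling reaction, not aldolase inhibition. Compounds at 57.5 uM final met coupling enzymes for 10 min at RT; substrate and AmpLite Red detection followed, with a 525/598 nm fluorescence read after 20 min.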
ELG1 repair inh: ELG1-dependent DNA repair inhibition | HEK293T ELG1-luciferase reporter, luminescence, 16 h; DNA damage induced by 5-fluorouridine | Potency, µM (titrated, usually from 46.1 µM), for the others: top-dose activity change, negative = inhibition, hits mostly inhibitors | actives 2.3% (n = 330,000) | AID 504467; also: potency is read from the fitted curve at half-maximal effect; nearly all actives have a fitted effect of over 55% in size
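Overnight (16 hr) co-exposure of 2,000 cells/well to 5-fluorouridine and compound at 37 °C preceded detection. Luciferase was quantified via ONE-Glo luminescence; loss of signal denotes inhibition.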
TSHR antagonist: antagonists of human thyroid stimulating hormone receptor; TSHR-expressing cells, TSH-stimulated cAMP HTRF, 2 h; hits give low values; AID 504810; activity change, negative = inhibition, % at 11.5 µM; actives 0.2% (n = 330,000); P16473;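 active = activity change below a set negative limit, meaning inhibition stronger than a set level, cut at about -70% in these data; inconclusive = activity change between two set negative limits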
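TSHR-expressing cells, 200/well, pre-treated with compound, then stimulated with EC80 TSH (4nM final) for 2 hours at 37 deg C. cAMP measured by competitive HTRF: anti-cAMP cryptate antibody in lysis buffer plus cAMP-d2, read after 30 minutes at room temperature.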
Active calls of the source: *; u = inconclusive; x = no result given; [ ] = another dose, or the depositor's remark. Unless noted, calls follow the shape of the dose curve; as a rule, active = well fitted curve in the direction sought with a large enough effect; inconclusive = small, poorly fitted or top-dose-only effect, or another doubt; inactive = no such curve, though single readings can be large; an effect the other way counts as inactive or inconclusive. % is scaled to controls: 0 for no effect and ±100 for the full control effect.

SMILES	VP16 counter	RORgamma inh	Coupling enz	ELG1 repair inh	TSHR antagonist
CCNc1ccc(Br)cc(C(=O)/C=C/c2ccc(Cl)cc2Cl)c1=O	13µM*	5µM*	-12	u	-23
O=C(c1csnn1)N1CCC2(CC1)CN(C(c1ccccc1)c1ccccc1)C2	2%	7%	0	x	x
COC(=O)[C@H](CCSC)NC(=O)Cn1cnc2c(OCc3ccccc3)ncnc21	x	x	x	u	3
Cc1cc(C(=O)CSc2nnc3ccccn23)c(C)n1-c1ccccc1	2.8µM*	5µM*	-13	u	7
CCOc1ccc(NC(=S)Nc2ccc(F)cc2)cc1	u	13µM*	-2	27%	-8
COc1ccc(Cn2nnc3c(C)n[nH]c(=O)c32)cc1	-2%	2%	0	4%	-1
CCc1ccc(OCC(=O)NC(NC(=S)Nc2ccccc2)C(Cl)(Cl)Cl)cc1 (stereo unspecified)	13µM*	u	-2	-22%	-2
COc1ccc2[nH]c(C(=O)c3ccccc3)cc2c1	-11%	-15%	-1	x	x
Cc1occc1C(=O)N/N=C/c1ccc2c(c1)OCO2	u	7.9µM*	-1	u	-3
COc1cccc(-c2nnn(CCC(=O)O)n2)c1	-13%	-9%	1	-2%	-5
CN(C)c1ccc(/C=N/NC(=O)c2ccco2)cc1	-29%	-35%	2	u	-7
COC(=O)c1cccc(NC(=O)CCN2C(=O)C3CC=CCC3C2=O)c1 (stereo unspecified)	x	x	x	17%	-20
Cc1ccc(S(=O)(=O)NCCC(=O)OCC(=O)NCCc2ccccc2)cc1C	x	x	x	1%	8
COc1ccc(CNc2ncnc3c2[nH]c2ccccc23)cc1	6.3µM*	u	-1	2.1µM*	-26
O=C(CSc1nc(-c2ccccc2)c(-c2ccccc2)o1)NC1CCS(=O)(=O)C1 (stereo unspecified)	8%	11%	1	23µM*	13
COc1ccc(C(=O)CC(=O)C(=O)Nc2c(C)cccc2C)cc1	5.6µM*	6.3µM*	-5	-25%	-4
C=CCC[C@@H](Cc1ccc(F)cc1)C(=O)OC[C@@H](Cc1c[nH]c2ccccc12)NC(=O)[C@H](CC=C)CC(=O)N[C@H](CO)Cc1ccccc1	x	x	x	12%	-14
COCCNC(=O)c1cccc(Nc2nc(-c3ccccc3)c3cc(Cl)ccc3n2)c1	u	36%	2	21µM*	-9
Cc1ccc(CC(=O)N2CCN(c3ccc([N+](=O)[O-])cc3)CC2)cc1	35µM*	u	1	-22%	3
CC(C)c1ccc(NC(=O)CSc2nnc(CN3CCOCC3)n2C)cc1	9%	-3%	-1	9%	4
S=C(N/N=C/c1ccccc1Cl)Nc1cccc(Cl)c1Cl	11µM*	0.4µM*	0	-3%	-1
Cc1ccc(C(=O)N2CCCCC2C(=O)O)cc1S(=O)(=O)N1CCCCC1 (stereo unspecified)	x	x	x	5%	12
CCOC(=O)c1ccc2ncc(-c3ccccc3)nc2c1	-12%	u	1	u	-5
CCc1ccc(NC(=S)Nc2cccc3cnccc23)cc1	u	11µM*	-49*	u	16
Cc1ccc(C)c(NC(=O)c2ccccc2O)c1	u	u	-2	u	-6
SMILES	VP16 counter	RORgamma inh	Coupling enz	ELG1 repair inh	TSHR antagonist
CC(NC(=O)COC(=O)c1cc(NS(=O)(=O)c2ccc(Cl)c([N+](=O)[O-])c2)ccc1O)C1CC2CCC1C2 (stereo unspecified)	11µM*	u	8	u	u
Cc1ccc(C(=O)Nc2cccc(S(=O)(=O)N3CCOCC3)c2)cc1[N+](=O)[O-]	0%	43%	-1	u	-3
CCC(=O)OCCNc1cc(Sc2nccn2C)c2nonc2c1[N+](=O)[O-]	4µM*	4.5µM*	-1	-27%	-97*
Cc1cc2ccccc2c(=O)[nH]1	1%	-15%	1	u	7
O=C1C(c2[nH]c3ccc(S(=O)(=O)O)cc3c2O)=Nc2ccc(S(=O)(=O)O)cc21	2%	6%	-38*	x	x
O=c1c(C=NCCCO)c(-c2ccccc2)[nH]n1-c1nc2ccccc2s1	5%	u	1	18%	-5
Brc1csc(C=Nc2ccc3c(c2)OCCOCCOCCOCCO3)c1	-7%	-14%	-6	u	3
CS(=O)(=O)c1ccc(-c2nnc(NC(=O)c3cccc(N4C(=O)CCC4=O)c3)o2)cc1	x	x	x	13%	-3
Cc1ccc(C)c(-n2c(-c3csc(C)c3)n[nH]c2=S)c1	5.6µM*	3.2µM*	-3	1%	-4
COc1cc(-c2nc3c(c(C)nn3-c3ccccc3)c3cc(OC)c(OC)cc23)ccc1O	-10%	18%	-16	18µM*	-25
O=C(Nc1nnc(-c2ccccc2)o1)c1cc(Cl)sc1Cl	1.3µM*	2.2µM*	2	14%	28
CC(=O)NC(=S)Nc1cccc2ccc(C)nc12	13µM*	2.8µM*	-2	3%	-6
c1ccc(-c2ccc3c(c2)c2c4n3CCN=C4CCC2)cc1	u	11µM*	1	-11%	5
Cc1nn(C)c(Cl)c1NC(=O)OCc1ccc(Cl)cc1Cl	8.9µM*	u	-1	-12%	-24
CCCOc1ccc(-c2c(C(=O)N/N=C(\C)c3ccncc3)nnn2-c2nonc2N)cc1	-5%	16%	x	-6%	0
COc1cc2c(cc1OC)[C@@H]1O[C@](c3ccsc3)(C2)Oc2cc(C)n(-c3ccccc3)c(=O)c21	-2%[10 µM]	18%[10 µM]	0	x	x
Cc1ccc(O)c(C(=O)CC(=O)c2ccc(C(C)(C)C)cc2)c1	5µM*	5.6µM*	1	-9%	-9
CCSC[C@H](NC(=O)[C@H](C)NC(=O)[C@@H](N)Cc1ccc(O)cc1)C(=O)N[C@@H](CC(=O)O)C(=O)N[C@H](C(=O)N[C@@H](C)C(=O)N[C@H](C(=O)N[C@@H](CSCC)C(=O)N[C@H](C(=O)N[C@H](C(=O)N[C@@H](Cc1cnc[nH]1)C(=O)N[C@@H](CCCNC(=N)N)C(=O)N[C@@H](CC(C)C)C(=O)N[C@@H](C)C(=O)NCC(=O)N[C@@H](CC(C)C)C(=O)N[C@@H](CC(C)C)C(=O)N[C@@H](CO)C(=O)N[C@@H](CCCNC(=N)N)C(=O)N[C@@H](CO)C(=O)NCC(=O)NCC(=O)N[C@H](C(=O)N[C@H](C(=O)N[C@@H](CCCCN)C(=O)N[C@@H](CC(N)=O)C(=O)N[C@@H](CC(N)=O)C(=O)N[C@@H](Cc1ccccc1)C(=O)N[C@H](C(=O)N1CCC[C@H]1C(=O)N[C@H](C(=O)N[C@@H](CC(N)=O)C(=O)N[C@H](C(=O)NCC(=O)N[C@@H](CO)C(=O)N[C@@H](CCCCN)C(=O)N[C@@H](C)C(=O)N[C@@H](Cc1ccccc1)C(N)=O)C(C)C)[C@@H](C)O)C(C)C)C(C)C)C(C)C)[C@@H](C)O)C(C)C)[C@@H](C)O)[C@@H](C)O	2%	-3%	-1	x	x
COCC(=O)N1CCC2(CC1)CN(c1ccc(-c3ccccc3)cc1)C2	4%	u	-2	x	x
COc1cc(CCN2C(=O)c3cccc4cccc(c34)C2=O)c(S(=O)(=O)N2CCC(C)CC2)cc1OC	2%	u	2	21µM*	-10
CCCn1c(=O)c2ccccc2n2c(=S)[nH]nc12	-6%	-9%	0	11%	-2

Screening data (PubChem BioAssay)
